Data: PubChem BioAssay AID1159580 (chemical genetic matrix, 2015)
Where “and” joins values, the source holds several entries; their conditions need not be identical. Equal values may be shown once. Among all 5,500 compounds or so, about 2,000 (36%) were called active. About 18% were inconclusive and are not listed. Cut-off read from the data, not from the text of the source: active = normalized growth mostly below about 0.91 (no sharp cut-off); inconclusive = no clear call, values can overlap the other calls; inactive = mostly above about 0.92. The list shows a part of the results.

Assay: chemical genetic growth profiling, strain panel (AID 1159580);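 note: tested at 20 µM; growth read once vehicle control cultures reached saturation at 30 °C; 1 = growth at the plate median or of vehicle wells; lower values mean less growth of the strain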
Details: S. cerevisiae deletion strains, growth OD

Measured: normalized growth

CC(C)=CCc1c(O)cc2oc(C)cc(=O)c2c1O
inactive: locus YAL013W, strain DEP1, active compounds read low 0.96 | locus YAL021C, strain ccr4, active compounds read low 1.01 | locus YAL026C, strain drs2, active compounds read low 0.977 | locus YAL030W, strain snc1, active compounds read low 0.986 | locus YBL061C, strain skt5, active compounds read low 0.973 | locus YBR009C, strain hhf1, active compounds read low 0.984 | locus YBR021W, strain FUR4, active compounds read low 0.998 | locus YBR023C, strain chs3, active compounds read low 0.953 | locus YBR171W, strain sec66, active compounds read low 0.973 | locus YBR229C, strain ROT2, active compounds read low 1.01 | locus YBR231C, strain swc5, active compounds read low 0.98 | locus YBR279W, strain paf1, active compounds read low 0.982 | locus YCL011C, strain gbp2, active compounds read low 0.975 | locus YCL016C, strain dcc1, active compounds read low 0.969 | locus YCL029C, strain bik1, active compounds read low 0.986 | locus YCL061C, strain MRC1, active compounds read low 0.973 | locus YCL069W, strain vba3, active compounds read low 1.01 | locus YCR088W, strain abp1, active compounds read low 0.957 | locus YDL005C, strain med2, active compounds read low 0.981 | locus YDL035C, strain GPR1, active compounds read low 0.912 | locus YDL040C, strain nat1, active compounds read low 0.986 | locus YDL074C, strain BRE1, active compounds read low 0.947 | locus YDL101C, strain DUN1, active compounds read low 0.993 | locus YDL185W, strain tfp1, active compounds read low 0.98 | locus YDL192W, strain arf1, active compounds read low 0.93 | locus YDR001C, strain nth1, active compounds read low 0.976 | locus YDR069C, strain doa4, active compounds read low 1 | locus YDR137W, strain rgp1, active compounds read low 0.855 | locus YDR159W, strain sac3, active compounds read low 0.983 | locus YDR162C, strain NBP2, active compounds read low 0.903 | locus YDR297W, strain sur2, active compounds read low 0.973 | locus YDR318W, strain mcm21, active compounds read low 0.929 | locus YDR334W, strain swr1, active compounds read low 0.985 | locus YDR335W, strain msn5, active compounds read low 0.972 | locus YDR388W, active compounds read low 0.977 | locus YDR392W, strain spt3, active compounds read low 0.87 | locus YDR502C, strain sam2, active compounds read low 0.963 | locus YEL003W, strain gim4, active compounds read low 0.976 | locus YEL037C, strain rad23, active compounds read low 0.993 | locus YEL061C, strain CIN8 (second series), active compounds read low 0.979 | locus YEL061C, strain CIN8, active compounds read low 1 | locus YER015W, strain faa2, active compounds read low 0.983 | locus YER016W, strain bim1, active compounds read low 0.965 | locus YER110C, active compounds read low 0.989 | locus YER111C, strain swi4, active compounds read low 1 | locus YER155C, strain BEM2 (second series), active compounds read low 0.973 | locus YER155C, strain BEM2, active compounds read low 0.992 | locus YER167W, strain BCK2, active compounds read low 0.932 | locus YFR010W, strain ubp6, active compounds read low 0.98 | locus YGL078C, strain dbp3, active compounds read low 0.987 | locus YGL167C, strain pmr1, active compounds read low 0.996 | locus YGL173C, strain kem1, active compounds read low 0.985 | locus YGL227W, strain vid30, active compounds read low 0.968 | locus YGL240W, strain doc1, active compounds read low 0.968 | locus YGL248W, strain PDE1, active compounds read low 0.965 | locus YGL253W, strain hxk2, active compounds read low 0.964 | locus YGR078C, strain PAC10, active compounds read low 0.959 | locus YGR135W, strain pre9, active compounds read low 1 | locus YGR252W, strain gcn5, active compounds read low 0.878 | locus YHR027C, strain rpn1, active compounds read low 0.999 | locus YHR030C, strain SLT2, active compounds read low 1 and 0.999 | locus YHR079C, strain IRE1 (second series), active compounds read low 1 | locus YHR079C, strain IRE1, active compounds read low 0.971 | locus YHR094C, strain hxt1, active compounds read low 0.999 | locus YHR129C, strain ARP1, active compounds read low 0.987 | locus YIL066C, strain RNR3, active compounds read low 0.95 | locus YIL073C, strain SPO22, active compounds read low 1.01 | locus YIR030C, strain dcg1, active compounds read low 0.988 | locus YJL092W, strain hpr5, active compounds read low 0.975 | locus YJL095W, strain BCK1 (second series), active compounds read low 0.97 | locus YJL095W, strain BCK1, active compounds read low 0.928 and 0.969 | locus YJL115W, strain asf1, active compounds read low 0.984 | locus YJL129C, strain trk1, active compounds read low 0.951 | locus YJL134W, strain LCB3, active compounds read low 1 | locus YJL154C, strain vps35, active compounds read low 0.983 | locus YJL164C, strain tpk1, active compounds read low 0.929 | locus YJL166W, strain qcr8, active compounds read low 0.972 | locus YJL168C, strain set2, active compounds read low 0.999 | locus YJL187C, strain SWE1 (second series), active compounds read low 0.966 | locus YJL187C, strain SWE1, active compounds read low 0.98
active: locus YDR101C, strain arx1, active compounds read low 0.907 | locus YDR195W, strain ref2 1.16 [resistant] | locus YGL086W, strain mad1, active compounds read low 0.915 | locus YHR013C, strain ard1, active compounds read low 1.21 [resistant] | locus YHR142W, strain chs7, active compounds read low 0.851 | locus YHR200W, strain rpn10, active compounds read low 0.915 | locus YIL125W, strain kgd1, active compounds read low 0.904
